High-throughput results from PubChem BioAssay.
This is a sample that favours compounds with a hit; in the whole collection about 4.2% have one here.
D1 agonist: human D1 receptor agonism. P21728. HEK293 T-REx D1 cells, calcium flux, agonist mode. activation, % at 2 µM. hit rate 1% among 360,000; in the data active = activation above about 30%
Target sequence (P21728 whole entry, looked up): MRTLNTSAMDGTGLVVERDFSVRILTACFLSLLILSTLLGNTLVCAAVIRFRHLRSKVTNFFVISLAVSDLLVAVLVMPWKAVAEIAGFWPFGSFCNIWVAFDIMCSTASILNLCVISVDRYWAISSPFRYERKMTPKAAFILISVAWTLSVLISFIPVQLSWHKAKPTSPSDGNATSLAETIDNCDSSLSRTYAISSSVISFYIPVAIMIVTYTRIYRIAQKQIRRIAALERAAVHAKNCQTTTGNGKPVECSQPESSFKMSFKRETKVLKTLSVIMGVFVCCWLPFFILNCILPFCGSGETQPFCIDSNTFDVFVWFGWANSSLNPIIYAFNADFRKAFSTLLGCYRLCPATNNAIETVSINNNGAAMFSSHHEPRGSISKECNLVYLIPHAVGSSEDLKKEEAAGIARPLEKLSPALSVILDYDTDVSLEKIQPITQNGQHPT
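Agonism was scored from calcium flux recorded over 180 s (1 read/s) after pintool compound addition, following a 10-cycle baseline. Cells were inducible force-coupled HEK293 TREx D1, plated overnight at 30 C and loaded with no-wash calcium dye.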
D1 potentiator: human D1 dopamine receptor positive modulation; HEK293 TREx D1 cells, calcium flux, dopamine EC20 potentiation; potentiation, % at 10 µM; hit rate 0.036% among 360,000; P21728; in the data active = potentiation above about 30%
TRPV1 PAM: human TRPV1 potentiation; hit rate 0.02% among 320,000; Q8NER1; potentiation, % at 8.33 µM; AID 540277; TRPV1-expressing cells, Fluo-8 calcium influx, capsaicin EC20 potentiation; in the data active = potentiation above about 80%; inconclusive = between about 30% and that limit
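TRPV1-expressing cells were cultured overnight at 35.5C and loaded with Fluo-8 calcium dye for 40 to 90 min at room temperature. After a 10 s baseline, compound was added and calcium influx was read kinetically for 3 min (ex 480/em 520 nm).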
TRPV1 agonist: activates the human vanilloid receptor TRPV1 | hit rate 0.19% among 320,000 | activation, % at 8.33 µM | AID 540275 | TRPV1-expressing cells, Fluo-8 calcium influx, agonist mode | Q8NER1; in the data active = activation above about 80%; inconclusive = between about 30% and that limit
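Fluo-8 calcium influx in TRPV1-expressing cells, kinetic read (ex 480/em 520 nm). Compound added and read 3 min for agonist activity, followed by capsaicin at EC20 final and 2 min further read for enhancement.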
D1 antagonist: human D1 dopamine receptor antagonism; P21728; HEK293 TREx D1 cells, calcium flux, dopamine EC80; stronger effect = lower value; hit rate 3.2% among 360,000; activity change, negative = inhibition, % at 10 µM; in the data active = activity change below about -30%
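Antagonism measured as reduced calcium response to an EC80 dopamine addition following 180 s compound pre-read; cells were inducible HEK293 Trex D1 plated overnight at 30 C, read kinetically at 1 cycle/sec.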
Hits are given with their value; – = inactive; ? = inconclusive; · = not tested or not shown; ! = a repeat was not active.

SMILES | D1 agonist | D1 potentiator | TRPV1 PAM | TRPV1 agonist | D1 antagonist
CCc1nn(CC(=O)N2CCC(C)CC2)c(=O)c2cccn12 | – | – | – | – | –
Nc1nc2nc(-c3ccccc3)cc(C(F)(F)F)c2s1 | – | – | – | – | –
CCOc1ccccc1CNC(=O)c1[nH]c2ccccc2c1Sc1ccccc1 | – | – | · | · | –
COc1ccc(NCc2cc3cc4c(cc3n(CC(=O)Nc3ccc(F)cc3F)c2=O)OCO4)cc1 | 66.0 | – | · | · | –
O=c1c2ccccc2nnn1Cc1nnc(-c2ccccc2Br)o1 | 47 | – | – | – | –
COc1cc2cc(CN(CCN3CCCC3)C(=O)Nc3ccc(F)cc3)c(=O)[nH]c2cc1OC | – | – | – | – | –
CCCCn1c(SCc2ccccc2C)nc2ccsc2c1=O | – | – | · | · | –
COC(=O)c1c(NC(=O)c2nc(SCc3ccccc3C)ncc2Cl)sc2c1CCCC2 | – | – | · | · | –
Cc1ccc(Cn2cnc3sc4c(c3c2=O)CCC4)c(C)c1 | – | 38.0 | ? | – | –
Cc1cccc(N2C(=O)N(Cc3ccc(C(C)(C)C)cc3)c3ccccc3S2(=O)=O)c1 | – | – | · | · | -48
CC(=O)c1cccc(NC(=O)c2c(C)nn(-c3ccc(F)cc3)c2-n2cccc2)c1 | – | – | · | · | –
Cc1ccc(-n2cnnn2)c2cccnc12 | – | – | – | – | –
O=C(CN1CCCCC1)Nc1nc(-c2ccccc2)cs1 | – | – | – | ? | –
CCCCN(CCCC)CCCNC(=O)c1cc(-c2ccc(Cl)s2)nc2ccccc12 | – | – | · | · | –
Cc1ccc(C)c(CS(=O)(=O)c2cn(CC(=O)N(C(C)C)C(C)C)c3ccccc23)c1 | – | – | · | · | –
C[C@H](NC(=O)c1nc[nH]c1C(=O)NCC(=O)OCc1ccccc1)C(=O)OCc1ccccc1 | – | – | – | – | –
CCSC1=C(C#N)C(c2ccc(F)cc2)CC(=O)N1 (stereo not given) | – | – | · | · | -32
CC(OC(=O)/C(C#N)=C/c1ccc(N(C)C)cc1)C(=O)NCc1ccco1 (stereo not given) | 35.0 | – | – | – | –
Cn1nnnc1SCC(=O)N1CCN(C(=O)c2ccco2)CC1 | – | – | – | – | -38
CCc1ccc(CN(Cc2ccco2)C(=O)c2cc(-c3ccc(Cl)cc3)on2)cc1 | – | – | · | · | –
O=C(Cn1cnc2onc(-c3ccc(F)cc3)c2c1=O)Nc1cccc(C(F)(F)F)c1 | – | – | · | · | –
CCOc1ccc(NC(=O)CCn2cnc3onc(-c4ccc(F)cc4)c3c2=O)cc1 | – | – | · | · | –
COc1cc(C(=O)OCCNC(=O)c2ccncc2)cc(OC)c1OC | – | – | – | – | -39
CCOC(=O)c1c(C)oc2ccc(N(C(=O)c3ccncc3)S(=O)(=O)c3ccc(Br)cc3)cc12 | – | – | · | · | -56.7
Cc1ccc(S(=O)(=O)N2CCOCC2)cc1NC(=O)C1=NN(c2ccccc2)C(=O)CC1 | – | – | – | – | –
SMILES | D1 agonist | D1 potentiator | TRPV1 PAM | TRPV1 agonist | D1 antagonist
CC(C)(C)C(=O)OC/C(N)=N/OC(=O)c1ccc(Cl)cc1 | – | – | ? | – | -43
COc1ccc(/C=C/CN2CCC(CO)(Cc3ccccc3Cl)CC2)cc1 | 109 | – | – | – | –
Cc1ccc(NC(=O)CCn2c(=O)c3cccn3c3ccccc32)cc1Cl | – | – | · | · | –
C#CCOCCOCCOCCNc1nc(N2CCN(C(=O)Cn3cc(CCCCN)nn3)CC2)nc(N2CCN(C(=O)Cn3cc(CCCCN)nn3)CC2)n1 | – | – | – | – | –
O=C(Nc1ccc(NC(=O)c2cccs2)cc1)c1ccccc1 | – | – | ? | – | –
Cc1noc(NS(=O)(=O)c2ccc(NC(=O)Nc3ccc(Cl)c(Cl)c3)cc2)c1C | 32.8 | – | – | – | -47.5
CC(OC(=O)c1cc(Br)ccc1O)C(=O)NC1(C#N)CCCCC1 (stereo not given) | 36 | – | – | – | –
CCN(CC)c1cc(C)nc2nc(-c3ccc(C)cc3)nn12 | – | – | · | · | –
CCc1cc2c(cc3c(=O)n(CC(=O)NCCc4ccccc4)ncn32)s1 | – | – | · | · | –
CC(C)(C)C(=O)NC(NC(=O)C(C)(C)C)c1ccc([N+](=O)[O-])cc1 | – | – | – | – | -32
NC(=O)c1ccc[n+](CC(=O)c2ccc(Cl)c(Cl)c2)c1 | – | – | – | – | -83.3
O=C(c1ccc(C(F)(F)F)cc1)C1CCCN(C(=O)Cn2cncn2)C1 (stereo not given) | – | – | – | – | -37
CC1Cc2ccccc2N1C(=O)CN1C(=O)NC(C)(c2ccc3c(c2)OCCO3)C1=O (stereo not given) | 38 | – | – | – | –
Cc1cc(NC(=O)c2cc(-c3ccc(Cl)cc3)on2)n(-c2ccccc2)n1 | – | – | · | · | –
Cc1ccc(CNC(=O)CN2Cc3ccccc3C2=O)cc1 | – | – | · | · | -37
O=C1CSC(=NC2CCCCC2)N1 | – | – | – | – | –
Cc1cccc(CN2C(=O)N/C(=C/c3ccc(C)s3)C2=O)c1 | – | – | – | ? | –
CCOC(=O)CCCN1C(=O)CCn2nc(-c3cn(C)c4ccccc34)cc21 | – | – | · | · | -39.8
O=C(Nc1cccc(Br)c1)c1cc(S(=O)(=O)N2CCCCC2)c[nH]1 | – | – | · | · | –
Cc1cccc(N2CCN(CCCNC(=O)c3ccc(NC(=O)C4=CSCCO4)cc3)CC2C)c1 (stereo not given) | – | – | – | – | -39.8
CC(=O)c1cccc(N=Nc2c(-c3ccccc3)[nH]n(-c3ccccc3)c2=O)c1 | – | – | – | – | -31
CC(=O)Nc1ccc(NC(=O)c2ccc3c(c2)N(Cc2cccc(Cl)c2)C(=O)c2ccccc2S3=O)cc1 (stereo not given) | – | – | · | · | –
Cc1ccc(C)c(Nc2cc(C(=O)NCCCN(C)C3CCCCC3)c3ccccc3n2)c1 | 53.5 | – | · | · | -34.0
Cc1ccccc1NCc1ccc([N+](=O)[O-])s1 | – | – | ? | – | -32
COc1ccc(CN(C(=O)Cc2coc3ccc(C)cc23)C2CCS(=O)(=O)C2)cc1 (stereo not given) | – | – | · | · | –
SMILES | D1 agonist | D1 potentiator | TRPV1 PAM | TRPV1 agonist | D1 antagonist
CCOc1ccc2nc(/N=C/c3nc(-c4ccc(Br)cc4)oc3O)sc2c1 | 37 | – | – | – | –
CC(C)(C)NC(=S)Nc1cccc(C(F)(F)F)c1 | 30.9 | – | ? | – | –
COC(=O)c1ccc(N2CCN(CC(=O)c3ccc(-c4ccccc4)cc3)CC2)c([N+](=O)[O-])c1 | – | – | – | – | -34
N#CC1=C(N)Oc2c(oc(CO)cc2=O)C1c1ccccc1[N+](=O)[O-] (stereo not given) | – | – | – | – | -35.3
O=C(Nc1ccc2c(c1)CCCN2C(=O)c1cccs1)c1c(F)cccc1F | – | – | – | – | –
Cn1c(N)c(C(=O)COC(=O)/C=C/c2cccc(F)c2)c(=O)n(C)c1=O | – | – | – | – | –
N#CC1(NC(=O)COC(=O)/C=C/c2ccc3ccccc3n2)CCCCC1 | – | – | – | – | -50.4
